Only some compounds are listed: those with a hit (about 3.8% of all), similar ones and a draw of the others.
SUMO Mot1 rescue – yeast Mot1-301 growth rescue at high temperature, primary screen, SUMOylation pathway inhibitor project, S. cerevisiae, ATP luminescence, 38.5C; growth rescue, % at 18.8 µM; hit rate 1% among 320,000; S. cerevisiae Mot1-301 growth rescue; percent above DMSO median, 100 means doubled;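 active means every valid replicate shows activation above 250% relative to neutral control wells; inactive means the rest, any valid replicate at or below 250%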;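 further: OY570 slx delta 5 strain wells were the positive control but not used for scaling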
aDG glyco act – activators of alpha-DG glycosylation, primary screen, uHTS, Pro5-aDG cells, AlphaScreen; activation, % at 10 µM; hit rate 0.22% among 360,000; alpha-DG glycosylation AlphaScreen (IIH6); 0% Pro5, 100% B10-LARGE cell signal; AID 624168, 2012;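 active means activation of at least 8% versus controls, or a plate z-score of at least 8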;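 further: Pro5 are CHO cells carrying HIG-tagged alpha-DG that lacks glycosylation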
Cardio protect – cardioprotection against H2O2-induced cell death, primary screen, uHTS, H9c2 cells, ATPLite luminescence; H9c2 cardiomyocytes, H2O2 injury protection, 2 h; protection from H2O2 cell death, % at 20 µM; hit rate 0.63% among 360,000; AID 588492, 2011;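 active means compounds giving at least 50% protection of heart cells from peroxide-induced death in the single-dose screen, raw or plate-pattern-corrected value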;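 further: 0% = DMSO wells with peroxide and 100% = DMSO wells without peroxide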
FAS-TE inh – FAS thioesterase domain inhibitors, primary screen, biochemical, fluorescence intensity, uHTS; Fatty acid synthase (Homo sapiens), P49327; recombinant FAS-TE, OMFH fluorogenic substrate, fluorescence endpoint; inhibition, % at 15 µM; hit rate 0.67% among 360,000; AID 602261, 2012;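 active means compounds whose normalised, plate-corrected inhibition of enzyme fluorescence in the single-dose primary screen is 50% or more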;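 further: 0% = DMSO with enzyme and 100% = substrate without enzyme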
Target sequence (P49327 whole entry, looked up, the tested form may be a part): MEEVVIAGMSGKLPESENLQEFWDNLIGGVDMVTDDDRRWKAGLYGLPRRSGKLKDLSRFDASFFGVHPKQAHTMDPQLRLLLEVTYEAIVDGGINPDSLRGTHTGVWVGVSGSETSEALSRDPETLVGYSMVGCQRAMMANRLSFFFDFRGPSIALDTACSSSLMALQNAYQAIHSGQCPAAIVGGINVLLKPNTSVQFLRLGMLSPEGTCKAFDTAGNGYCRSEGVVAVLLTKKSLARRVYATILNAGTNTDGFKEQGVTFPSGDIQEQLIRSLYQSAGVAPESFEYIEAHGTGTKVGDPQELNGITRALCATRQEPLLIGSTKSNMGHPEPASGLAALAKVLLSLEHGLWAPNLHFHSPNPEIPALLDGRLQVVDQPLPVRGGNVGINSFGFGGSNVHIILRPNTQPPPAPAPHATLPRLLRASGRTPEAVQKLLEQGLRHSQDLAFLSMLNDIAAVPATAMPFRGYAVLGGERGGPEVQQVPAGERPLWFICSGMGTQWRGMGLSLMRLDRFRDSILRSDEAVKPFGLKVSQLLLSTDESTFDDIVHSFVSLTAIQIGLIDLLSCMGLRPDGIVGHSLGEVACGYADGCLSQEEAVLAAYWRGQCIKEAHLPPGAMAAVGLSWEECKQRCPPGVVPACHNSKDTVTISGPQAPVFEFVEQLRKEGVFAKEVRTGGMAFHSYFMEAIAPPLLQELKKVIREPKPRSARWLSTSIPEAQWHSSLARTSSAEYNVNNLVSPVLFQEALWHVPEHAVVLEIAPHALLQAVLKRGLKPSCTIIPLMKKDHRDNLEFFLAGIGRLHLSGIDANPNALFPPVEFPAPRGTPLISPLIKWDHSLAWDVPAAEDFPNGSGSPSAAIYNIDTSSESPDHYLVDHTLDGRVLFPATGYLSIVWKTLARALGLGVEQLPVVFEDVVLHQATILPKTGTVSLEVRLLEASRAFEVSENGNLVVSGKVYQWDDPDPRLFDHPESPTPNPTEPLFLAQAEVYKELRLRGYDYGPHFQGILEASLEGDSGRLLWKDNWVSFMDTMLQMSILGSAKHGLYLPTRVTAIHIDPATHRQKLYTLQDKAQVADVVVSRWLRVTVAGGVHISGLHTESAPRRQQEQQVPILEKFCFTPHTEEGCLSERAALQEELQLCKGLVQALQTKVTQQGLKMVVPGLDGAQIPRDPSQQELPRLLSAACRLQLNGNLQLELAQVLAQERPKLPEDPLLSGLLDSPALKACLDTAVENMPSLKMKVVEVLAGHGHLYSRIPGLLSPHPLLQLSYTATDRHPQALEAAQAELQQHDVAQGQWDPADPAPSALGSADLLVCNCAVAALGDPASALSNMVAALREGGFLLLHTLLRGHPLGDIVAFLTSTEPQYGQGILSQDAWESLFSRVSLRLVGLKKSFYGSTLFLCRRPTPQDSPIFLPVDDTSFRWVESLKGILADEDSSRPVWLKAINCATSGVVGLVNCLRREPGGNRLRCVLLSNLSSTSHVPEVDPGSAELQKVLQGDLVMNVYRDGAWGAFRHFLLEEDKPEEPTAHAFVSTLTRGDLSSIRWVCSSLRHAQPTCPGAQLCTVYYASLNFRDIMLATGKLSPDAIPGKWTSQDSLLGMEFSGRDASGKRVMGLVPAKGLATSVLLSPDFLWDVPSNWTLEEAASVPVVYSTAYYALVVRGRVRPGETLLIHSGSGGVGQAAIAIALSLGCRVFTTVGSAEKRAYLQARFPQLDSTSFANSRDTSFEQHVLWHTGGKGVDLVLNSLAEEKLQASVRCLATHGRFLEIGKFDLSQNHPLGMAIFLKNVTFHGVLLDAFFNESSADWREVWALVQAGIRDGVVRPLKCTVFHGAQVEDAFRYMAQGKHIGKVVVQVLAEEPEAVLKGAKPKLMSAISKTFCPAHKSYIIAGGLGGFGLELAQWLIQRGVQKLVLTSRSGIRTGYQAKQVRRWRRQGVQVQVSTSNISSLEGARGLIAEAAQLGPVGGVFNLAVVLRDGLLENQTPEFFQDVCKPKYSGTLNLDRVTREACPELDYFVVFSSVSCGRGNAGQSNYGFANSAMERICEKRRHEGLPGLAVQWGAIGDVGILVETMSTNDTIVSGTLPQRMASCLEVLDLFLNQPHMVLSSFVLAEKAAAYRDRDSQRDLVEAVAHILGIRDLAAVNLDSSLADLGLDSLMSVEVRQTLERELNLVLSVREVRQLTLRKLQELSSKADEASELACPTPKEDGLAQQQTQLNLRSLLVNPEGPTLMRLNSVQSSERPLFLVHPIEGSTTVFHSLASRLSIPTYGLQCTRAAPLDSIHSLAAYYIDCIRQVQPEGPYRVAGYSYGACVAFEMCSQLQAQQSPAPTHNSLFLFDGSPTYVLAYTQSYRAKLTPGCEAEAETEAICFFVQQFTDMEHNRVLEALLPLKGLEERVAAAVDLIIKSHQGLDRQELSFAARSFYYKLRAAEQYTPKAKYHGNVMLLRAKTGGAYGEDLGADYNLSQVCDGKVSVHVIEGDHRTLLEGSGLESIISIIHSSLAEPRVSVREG
CR mimetic SO – reduction of superoxide in aged yeast, primary screen, HTS; S. cerevisiae aged cells, superoxide DHE fluorescence; hits give low values; superoxide response (% of plate mean), % at 10 µM; hit rate 0.18% among 330,000;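 active means superoxide response under a set limit, about three screen SD below normal, cut at about 65% in these data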;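 further: yeast aged for seven days with compound at 30 °C before DHE staining; 100% = average MFI of all compound-treated wells on the plate with controls excluded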
MPTP inh – mitochondrial permeability transition pore inhibitors, primary screen, biochemical, isolated mouse mitochondria, absorbance. inhibition, % at 10 µM. Ca2+ swelling absorbance, 30 min. hit rate 1.4% among 360,000;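 active means inhibition of 50% or more, scaled per plate between neutral and stimulator controls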;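 further: 0% = DMSO wells given calcium and 100% = 1 mM EGTA wells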
Mot1 SUMO dose – growth restoration of Mot1-301 yeast on galactose, dose response, SUMO pathway inhibitor project, whole organism, S. cerevisiae, ATP luminescence, cherry-picked samples | shares compounds with SUMO Mot1 rescue | S. cerevisiae Mot1-301 galactose growth, 24 h; -100 = growth of slx-deleted rescue strain | growth activity, percent, % at 42 µM | 2,300 tested, under 10 active | AID 493004, 2010;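 active means Signal drops as the depositor expects, and the fitted half-maximal dose is no more than ten times the top valid tested dose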;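 further: more negative values mean stronger growth rescue toward the control strain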
* marks the source's active call; other numbers are inactive results; [ ] = another dose, or the depositor's remark.

For COc1c(Br)cc([N+](=O)[O-])c(OC)c1C(=O)NC(=O)Nc1c(Cl)cccc1Cl the results were SUMO Mot1 rescue -4.3, aDG glyco act -0.2, Cardio protect -1.4, FAS-TE inh 34.7, CR mimetic SO 110.8 and MPTP inh 4.1.
Screening CN(CC(=O)Nc1ccc(Cl)c(C(F)(F)F)c1)C(=O)c1ccccc1SCC(=O)N1CCCC1 returned aDG glyco act -0.1, Cardio protect -11.0, FAS-TE inh 7.9 and MPTP inh 0.4.
COc1ccc(C(O)c2nc(-c3cccc(O)c3)cs2)cc1 (stereo not given) was read as aDG glyco act 0.2, Cardio protect -1.5, FAS-TE inh -0.9 and MPTP inh 0.5.
`CC1(C)NC(=O)N(CCCOc2ccccc2Br)C1=O` gave SUMO Mot1 rescue active, aDG glyco act 0.0, Cardio protect -0.4, FAS-TE inh -11.1, CR mimetic SO 104.3, MPTP inh -2.4 and Mot1 SUMO dose -0.1.
Screening FC(F)(F)c1ccc(-c2noc(CN3CCCN(C4CCCCC4)CC3)n2)cc1 returned SUMO Mot1 rescue 98.1, aDG glyco act 1.0, Cardio protect -12.3, FAS-TE inh 0.6, CR mimetic SO 106.8 and MPTP inh 8.1.
`CN(c1ccccc1)c1ccc(/C=C/[N+](=O)[O-])cc1` gave SUMO Mot1 rescue 803.8*, aDG glyco act -0.7, Cardio protect -19.2, FAS-TE inh -12.9, CR mimetic SO 103.7, MPTP inh -0.6 and Mot1 SUMO dose -2.6.
COC(=O)CCCC(=O)NCC1(N(C)Cc2ccccc2)Cc2ccccc2C1 was read as SUMO Mot1 rescue 387.3*, aDG glyco act 0.0, Cardio protect -0.3, FAS-TE inh -0.8, CR mimetic SO 101.3, MPTP inh -0.2 and Mot1 SUMO dose 0.7.
For CCOC(=O)N1CCN(c2nnnn2-c2ccccc2)CC1 the results were SUMO Mot1 rescue 366.2*, aDG glyco act -0.1, Cardio protect -7.7, FAS-TE inh -4.9, CR mimetic SO 104.6, MPTP inh -1.1 and Mot1 SUMO dose 0.0.
`N#Cc1ccc(N2CCN(C(=O)c3cccs3)CC2)c(F)c1` gave SUMO Mot1 rescue 16.8, aDG glyco act 0.0, Cardio protect 6.4, FAS-TE inh 0.0, CR mimetic SO 98.8 and MPTP inh -1.3.
`Cc1c(/C=N/Nc2nc3ccccc3[nH]2)c2ccccc2n1C` gave SUMO Mot1 rescue 15.3, aDG glyco act -0.5, Cardio protect -14.8, FAS-TE inh -20.2, CR mimetic SO 83.5 and MPTP inh 0.8.
`COc1cc(C(=O)NCCOc2cc(C)cc(C)c2)cc(OC)c1OC` gave SUMO Mot1 rescue 631.4*, aDG glyco act 0.0, Cardio protect -2.0, FAS-TE inh -3.3, CR mimetic SO 92.8, MPTP inh 15.3 and Mot1 SUMO dose 0.2.
`Cc1ccc(C(=O)N(C)CCOc2ccccc2)cc1S(=O)(=O)N1CCCCC1` gave SUMO Mot1 rescue -7.6, aDG glyco act 0.3, Cardio protect -4.9, FAS-TE inh 8.7, CR mimetic SO 104.0 and MPTP inh -0.1.
For Cc1cc(Br)ccc1NC(=O)c1sc2ncnc(N3CCN(c4ccccn4)CC3)c2c1C the results were SUMO Mot1 rescue 15.7, aDG glyco act -0.1, Cardio protect 5.1, FAS-TE inh 29.2, CR mimetic SO 95.4 and MPTP inh 0.7.
For Oc1ccc(C=Nc2ccc(N3CCOCC3)cc2)c(O)c1 the results were SUMO Mot1 rescue -5.3, aDG glyco act -0.4, Cardio protect 13.1, FAS-TE inh -6.0, CR mimetic SO 97.5 and MPTP inh -0.4.
`COc1ccc(/C=C(\C#N)C(=O)c2cccn2C)cc1` gave SUMO Mot1 rescue 396.1*, aDG glyco act -0.1, Cardio protect -6.1, FAS-TE inh -3.5, CR mimetic SO 102.0, MPTP inh 3.1 and Mot1 SUMO dose 0.0.
O=C(/C=C/c1cc([N+](=O)[O-])ccc1OC(F)F)Nc1ccc(OC(F)F)cc1 was read as SUMO Mot1 rescue 1.4, aDG glyco act 0.3, Cardio protect -3.0, FAS-TE inh 7.6, CR mimetic SO 103.5 and MPTP inh -0.1.
Cn1c(=O)c2c(nc(C(O)c3ccccc3)n2C)n(C)c1=O (stereo not given) was read as aDG glyco act -0.1, Cardio protect 6.2, FAS-TE inh -3.7 and MPTP inh -1.4.
`COc1ccc(/C=N/NC(=O)c2nnn(-c3nonc3N)c2-c2cccs2)cc1OC` gave SUMO Mot1 rescue 398.6*, aDG glyco act 0.2, Cardio protect 14.7, FAS-TE inh 3.2, CR mimetic SO 108.1, MPTP inh 0.6 and Mot1 SUMO dose -0.6.
`O=C1CC(c2c[nH]c3ccccc23)C(=O)N1c1ccccc1` (stereo not given) gave SUMO Mot1 rescue 708.6*, aDG glyco act -0.1, Cardio protect 5.7, FAS-TE inh -2.5, CR mimetic SO 92.6, MPTP inh -0.6 and Mot1 SUMO dose -0.4.
For CCCNCc1cc(OCC)c(OCC(N)=O)cc1Br the results were SUMO Mot1 rescue 765.5*, aDG glyco act -0.1, Cardio protect 15.3, FAS-TE inh -6.2, CR mimetic SO 98.0, MPTP inh 2.5 and Mot1 SUMO dose 0.5.
For Cc1cc(NC(=O)COc2ccccc2C)no1 the results were SUMO Mot1 rescue -15.3, aDG glyco act -0.5, Cardio protect -3.0, FAS-TE inh -3.9, CR mimetic SO 88.3 and MPTP inh 0.9.
Screening CC(Oc1ccccc1)C(=O)Nc1nc(-c2ccncc2)cs1 (stereo not given) returned SUMO Mot1 rescue -17.4, aDG glyco act 0.1, Cardio protect -6.9, FAS-TE inh -0.9, CR mimetic SO 103.5 and MPTP inh 3.8.
Screening COC(=O)c1cc(Cl)c(NC(=O)C(C)C)cc1OC returned SUMO Mot1 rescue 660.6*, aDG glyco act 0.2, Cardio protect 10.6, FAS-TE inh -3.5, CR mimetic SO 101.5, MPTP inh -0.1 and Mot1 SUMO dose -0.1.
`Cc1c(C(=O)N2CCCC2)c(S(=O)(=O)Nc2cccc(Br)c2)c(C)n1C` gave SUMO Mot1 rescue 708.9*, aDG glyco act -0.2, Cardio protect -1.2, FAS-TE inh -0.8, CR mimetic SO 102.6, MPTP inh 0.1 and Mot1 SUMO dose -0.5.

Compound activity from PubChem BioAssay.
